Pf Dd2 inh = P. falciparum Dd2 growth inhibition; SYBR Green, 72 h; hits give low values; activity change, % at 10 µM; 94,000 compounds, 2.3% hits; in the data active means activity change below about -80%; inconclusive means no clear call, values can overlap the other calls
C diff growth = C. difficile growth inhibition; growth activity, negative = inhibition, % at 16 µg/mL (by protocol); Clostridium difficile clinical isolate growth, OD600, 24 h; hits give low values; 86,000 compounds, 0.25% hits; AID 1259249;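 active means mean growth activity at or below -80% and every replicate also at or below -80%; inconclusive means mean at or below -80% but some replicate above -80%; inactive means mean growth activity above -80%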;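 further: 0% = DMSO wells and -100% = levofloxacin 16 µg/mL wells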
T cruzi growth-1 = inhibitors of T. cruzi proliferation | T. cruzi beta-gal in NIH3T3, GalScreen luminescence, 90 h | inhibition, % at 8.34 µM | 77,000 compounds, 5.9% hits | AID 624255;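 active means mean inhibition above about 93%, with at least 55% of replicates each passing it, limit read from the data, passing the limit was not always enough; inconclusive means only one of those two conditions holds; inactive means neither condition holds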
T cruzi growth-2 = Trypanosoma cruzi proliferation inhibition; inhibition, % at 8.35 µM; shares compounds with T cruzi growth-1; 5,600 compounds, 72% hits; T. cruzi beta-gal in NIH3T3, GalScreen luminescence, 90 h;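 active means mean replicate inhibition above about 95% and at least 55% of replicates individually reaching it, limit read from the data; inconclusive means only one of the two criteria is met; inactive means neither criterion is met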
T cruzi growth-3 = inhibitors of T. cruzi proliferation | T. cruzi beta-gal in NIH3T3, GalScreen luminescence, 90 h | shares compounds with T cruzi growth-1 | inhibition, % at 2.09 µM | AID 651740 | 5,600 compounds, 21% hits;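 active means mean inhibition above about 95%, with at least 55% of replicates also reaching it, limit read from the data; inconclusive means meets just one of the two conditions; inactive means meets neither condition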;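 further: plate controls were neutral control median for no effect and positive control median for full effect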
3T3 cytotox = NIH/3T3 (mouse) viability loss; shares compounds with T cruzi growth-1; NIH/3T3 viability, CellTiter-Glo ATP luminescence, 90 h; cytotoxicity (signal decrease), % at 8.35 µM; 5,600 compounds, 14% hits; AID 651742;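 active means mean signal decrease across replicates above about 35% based on untreated-well scatter, with enough replicates individually passing, limit read from the data; inconclusive means no rule stated though some were filed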;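 further: 0% = median of neutral control wells and 100% = median of positive control wells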
3T3 cytotox 2 = kills mouse NIH/3T3 fibroblasts | shares compounds with T cruzi growth-1 | NIH/3T3 viability, CellTiter-Glo ATP luminescence, 90 h | 5,600 compounds, 56% hits | AID 651744 | inhibition, % at 24.9 µM;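 active means mean loss of cell viability signal at or above a set limit, and enough replicates individually reaching it; inconclusive means meets only the mean limit or only the replicate share; inactive means meets neither condition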;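 further: 0% = median of neutral control wells and 100% = median of positive control wells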
Numbers without * were called inactive; ? = inconclusive; . = not tested or not shown. This is a sample that favours compounds with a hit; in the whole collection about 6.8% have one here.

SMILES	Pf Dd2 inh	C diff growth	T cruzi growth-1	T cruzi growth-2	T cruzi growth-3	3T3 cytotox	3T3 cytotox 2
C[C@@H]1CN([C@@H](C)CO)C(=O)c2cc(NC(=O)Nc3ccc4c(c3)OCO4)ccc2O[C@@H](C)CCCCO[C@@H]1CN(C)CC1CCCCC1	-79.3	2.2	-43.2	.	.	.	.
C[C@@H]1CCCCO[C@@H](CN(C)C(=O)Nc2ccc(C(F)(F)F)cc2)[C@H](C)CN([C@H](C)CO)C(=O)c2cc(NC(=O)Nc3cccc4ccccc34)ccc2O1	-79.0	-12.5	99.9*	107.1*	102.0*	-6.4	4.7
O=C(NCc1ccc(F)cc1)[C@@H]1N[C@@H]2c3ccc(-c4ccccc4)c(=O)n3C[C@@H]2[C@H]1CO	.	-1.9	63.2	.	.	.	.
COc1cccc(NC(=O)N(C)C[C@H]2Oc3cc(C#Cc4ccncc4)ccc3S(=O)(=O)N([C@@H](C)CO)C[C@@H]2C)c1	-54.3	-2.3	70.4	.	.	.	.
Cc1ccc(S(=O)(=O)Nc2cccc3c2O[C@H](CN(C)C)[C@@H](C)CN([C@@H](C)CO)C3=O)cc1	3.9	4.0	81.1	.	.	.	.
COc1ccccc1C#Cc1ccc([C@@H]2[C@@H](CO)N3CCCCN(C(=O)C4CCC4)C[C@@H]23)cc1	-20.5	13.6	82.0	.	.	.	.
O=C(Nc1ccccc1F)N1CCCCN2[C@@H](CO)[C@H](c3ccc(-c4cccnc4)cc3)[C@@H]2C1	10.4	-8.0	101.8*	106.1*	40.4	-10.4	33.7*
CC(C)C#Cc1ccc([C@H]2[C@@H](CO)N3CCCCN(S(=O)(=O)Cc4ccccc4)C[C@H]23)cc1	-66.1	8.5	103.2*	104.6*	73.4	57.9*	104.5*
COc1ccc(CN(C)C[C@@H]2OCCCC[C@@H](C)Oc3ccc(NC(=O)Nc4ccc5c(c4)OCO5)cc3C(=O)N([C@H](C)CO)C[C@@H]2C)cc1	38.1	.	102.5*	111.0*	10.9	11.2	22.6
CCCC#Cc1ccc([C@H]2[C@H](CO)N3CCCCN(Cc4ccncc4)C[C@@H]23)cc1	-41.0	-0.4	106.7*	99.9*	45.8	33.9	85.9*
Cc1ccc(S(=O)(=O)N2C[C@H](O)COC[C@H]3O[C@@H](CC(=O)N[C@@H]4CCN(Cc5ccccc5)C4)CC[C@@H]32)cc1	-7.6	.	97.9*	76.4	60.9	-2.1	0.9
C[C@H]1CN([C@@H](C)CO)C(=O)c2cccc(NC(=O)Nc3ccc4c(c3)OCO4)c2O[C@H]1CN(C)Cc1ccc(C(F)(F)F)cc1	5.2	0.0	30.5	.	.	.	.
Cc1noc(C)c1NC(=O)Nc1cccc2c1O[C@@H](CN(C)Cc1ccc(C(=O)Nc3ccccc3N)cc1)[C@@H](C)CN([C@@H](C)CO)C2=O	14.0	6.5	.	.	.	.	.
COCC#Cc1ccc2c(c1)O[C@@H](CN(C)C(=O)c1ccccc1F)[C@H](C)CN([C@H](C)CO)S2(=O)=O	-62.3	3.7	-121.3	.	.	.	.
CCc1cnc(N2[C@@H](C#N)[C@H](c3ccc(C#Cc4ccccc4F)cc3)[C@@H]2CO)s1	-44.3	-3.7	110.1*	105.1*	94.3	10.7	1.6
COc1cccc(NC(=O)N2[C@H](CO)[C@H](c3ccccc3)[C@H]2CNC(C)C)c1	-67.1	-0.9	61.3	.	.	.	.
C[C@@H]1CCCCO[C@@H](CN(C)CC2CCCCC2)[C@@H](C)CN([C@@H](C)CO)C(=O)c2cc(NC(=O)Nc3ccc4c(c3)OCO4)ccc2O1	-65.7	-3.4	91.9	.	.	.	.
O=S(=O)(c1ccc(F)cc1)N1CCCCN2[C@@H](CO)[C@@H](c3ccc(-c4ccccc4F)cc3)[C@@H]2C1	-62.7	2.0	81.1	.	.	.	.
O=C(C1CCC1)N1C[C@@H]2N[C@H](C1)C2c1ccc(/C=C/c2ccccc2)cc1 (stereo partly specified)	-77.1	60.9	.	.	.	.	.
COc1ccccc1CN1CC[C@H]2[C@H](CO)Nc3ccc(-c4cccc(F)c4)cc3[C@H]21	-67.1	-1.8	42.1	.	.	.	.
C[C@@H]1CN([C@H](C)CO)C(=O)c2ccccc2-c2ccccc2CO[C@H]1CN(C)S(=O)(=O)c1ccc(C(F)(F)F)cc1	-51.7	2.9	95.7*	?	27.6	-3.6	20.0
CS(=O)(=O)N1CCCCN2[C@H](C1)[C@H](c1ccc(C3=CCCC3)cc1)[C@@H]2CO	24.2	0.6	?	60.4	25.9	19.5	8.5
C[C@@H]1CN([C@H](C)CO)C(=O)c2cccc(NC(=O)C3CCCCC3)c2O[C@H]1CN(C)C(=O)Nc1ccc(F)cc1	-6.2	1.7	-6.8	.	.	.	.
